In PubChem BioAssay AID602399 (Sanford-Burnham Center for Chemical Genomics, 2012):
The campaign covered roughly 360,000 compounds. About 2,800 (0.78%) were called active. The entries come from a sample that favours actives as a whole. A number with no mark means an inactive call. Cut-off read from the data, not from the text of the source: active = inhibition above about 26%; inactive = the rest.

system: Nicotinate-nucleotide adenylyltransferase NadD (Staphylococcus aureus N315); assay: inhibitors of S. aureus NadD, primary screen, biochemical, colorimetric, uHTS (AID 602399); conditions: purified NadD enzyme, colorimetric absorbance read-out; at 20 µM; hits give high values

| SMILES | inhibition |
| --- | --- |
| Fc1ccc2c(c1)C(c1cccnc1)=NNC(c1cccs1)=N2 | -1.68% |
| CN(C(=O)COC(=O)c1cc(-c2ccco2)nc2ccccc12)C1CCS(=O)(=O)C1 (configuration not stated) | 87.6% (active) |
| Cc1nc(-c2ccc(F)cc2)c(CC(=O)Nc2cc(S(=O)(=O)N3CCCCC3)ccc2C)s1 | 6.89% |
| COc1ccc(NC(=O)COc2ccc(C(=O)c3ccc(F)cc3)cc2)cc1S(N)(=O)=O | 7.92% |
| CSc1nc(-c2ccco2)nn1C(=O)c1ccccc1Cl | -4.61% |
| CN(C)c1ccc(-n2cccc2/C=C2/SC(=Nc3ccc(F)cc3)NC2=O)cc1 | 24.9% (active) |
| O=S(=O)(c1ccc(Cl)cc1)N1CCCN(c2ccc(C(F)(F)F)cn2)CC1 | -6.85% |
| CSCC[C@H](NC(=O)NCCc1ccc(F)cc1)C(=O)O | -3.24% |
| CCC/C=C(\CCC)C(NC(=O)Cc1ccccc1)c1ccc(C(=O)OC)cc1 (configuration not stated) | 10.4% |
| O=C1OC(NC(=O)c2ccccc2)C(N2CCOCC2)=C1Cl (configuration not stated) | -2.17% |
| COC(=O)c1ccc(CSc2nnc(NC(C)C)s2)cc1 | -1.36% |
| CCn1c(=N)c(S(=O)(=O)c2ccc(F)cc2)cc2c(=O)n3ccccc3nc21 | 7.46% |
| CCC1CCc2c(sc(NC(C)=O)c2C#N)C1 (configuration not stated) | 1.07% |
| O=C1CC(c2cccc(Cl)c2)CC(O)=C1C=Nc1ccccc1 (configuration not stated) | -3.63% |
| CC(C)CN1CCNC(=O)C1CC(=O)N(C)CC1CCOCC1 (configuration not stated) | -2.31% |
| NNC(=O)c1cccc(COCC(F)(F)C(F)F)c1 | 10.9% |
| CN(C)CCN1CCN(c2cc(-c3cccc(Cl)c3)nc3ccnn23)CC1 | -0.61% |
| Cc1ccc(C(=O)Oc2coc(CSc3nnc(NC(=O)c4cccs4)s3)cc2=O)cc1C | 58.4% (active) |
| Nc1nc2c(ncn2[C@@H]2O[C@H](CNS(=O)(=O)N3CCc4ccccc4C3)[C@@H](O)[C@H]2O)c(=O)[nH]1 | 1.88% |
| C#CCOCCOCCOCCNc1nc(N2CCN(C(=O)CCCCCCCCCCNC(=O)Cn3cc(CCCCCN)nn3)CC2)nc(N2CCN(C(=O)CCCCCCCCCCNC(=O)[C@H](CO)n3cc(CCCSC)nn3)CC2)n1 | 46.8% (active) |
| Cc1occc1C(=O)NC1CCCN(Cc2ccc(CC(C)C)cc2)C1 (configuration not stated) | -6.31% |
| O=C(O)c1ccc(COCC(F)(F)F)cc1 | 57.7% (active) |
| COc1ccc(C(=O)N2CCCC(C(=O)c3ccccc3OC)C2)cc1OC (configuration not stated) | -7.22% |
| Cn1c2c(c(=O)n(C)c1=O)[C@@H]1c3c(ccc4ccccc34)OC[C@@H]1CO2 | 1.89% |
| Cc1ccc(C(=O)NNC(=O)CSc2nnc3ccccn23)cc1 | -1.33% |
| COC(=O)c1ccc(COc2ccc(/C=C/C(=O)c3ccc(OC)c(CSCC(=O)O)c3)cc2OC)cc1 | 20.9% |
| COc1ccc(/C=C(\C#N)C(=O)NCCCn2ccnc2)cc1 | -0.938% |
